Assay results from PubChem BioAssay (NCI).
About 83,000 compounds went through this panel and 20% of them were active in at least one assay; those are over-represented in the sample as a whole.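 Note: values are percent growth. 100 is the growth of untreated cells, values between 100 and 0 indicate rising inhibition; between -100 and 0 indicates cell death.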 Unmarked numbers belong to inactive results. Activity calls are given as the source filed them. The calls were made as follows: active = growth percent below 10; inactive = the rest.

What follows are molecules tested on ACHN renal (assay: NCI-60 one-dose screen, 48 h (100 = growth as untreated, 0 = no growth, -100 = all killed)). Settings: 10 µM unless noted.

Compound | growth
Cc1ccc2sc3c(NCCCNCCO)nc4ccccc4c3c(=O)c2c1 | 6.81% (active)
NCCOc1ncccc1/C=C1\c2ccccc2-c2ccc(F)cc21 | -20.8% (active)
CNCCNc1nc2ccccc2c2c(=O)c3cc(OC)ccc3sc12 | 35.4%
CC(C)c1ccc(S(=O)(=O)NC(=O)NC2CCCC2)cc1 | 103%
COc1cc(/C=C2\CN(C)C/C(=C\c3cc(CN4CCCC4)c(O)c(OC)c3)C2=O)cc(CN2CCCC2)c1O | 79%
Nc1ccccc1-c1ccc(-c2ccc(Cl)cc2)c2c1[nH]c1ccccc12 | 75.2%
O=C(Cn1cc(COc2ncnc3c2cnn3-c2ccccc2)nn1)Nc1ccccn1 | 91.1%
NCCOc1ccccc1/C=C1\c2ccccc2-c2ccc([N+](=O)[O-])cc21 | -73.6% (active)
COc1cc(/C(C#N)=C/c2nc3c(N4CCOCC4)nc(Cl)nc3n2C)cc(OC)c1OC | 13.7%
Cc1ccc2cccc(Oc3ccc(Nc4ncnc5onc(-c6ccccc6)c45)cc3)c2n1 | 80.1%
COC(=O)/C(CCC=C(C)C)=C1\[C@@H](OC(C)=O)C[C@@]2(C)[C@H]1C[C@@H](O)[C@H]1[C@@]3(C)CC[C@H](NCc4ccccc4)[C@@H](C)[C@@H]3CC[C@@]12C | 79.2%
COc1cc(/C=C/C(=O)c2ccc(Cl)cc2)cc(CN2CCCCC2)c1O | 87.1%
O=C(/C=C/c1ccc(Cl)cc1)c1ccc(Nc2nc(NCCO)nc(Nc3ccc(Cl)cc3)n2)cc1 | 57.2%
CN1CCN(Cc2ccc(NC(=O)c3[nH]ncc3Nc3cc(OC4CCCC4)ncn3)cc2)CC1 | 8.8% (active)
Cn1c(/C=C(\C#N)c2ccccc2)nc2c(N3CCOCC3)nc(Cl)nc21 | -96.2% (active)
CCN1C(=O)N(CC)C2Nn3c(s/c(=C\c4ccccc4F)c3=O)=NC21 (centres undefined) | 50.8%
Cc1ccccc1CNC(=O)C1CN(c2ccc(Cl)cc2)N(c2ccc(Cl)cc2)C1=O (centres undefined) | 87.4%
CCCCC1CCc2cccc3c(SCC(=O)N(C)c4ccc(Cl)cc4)cc[n+]1c23 (centres undefined) | 105%
Clc1ccc(Oc2ccc(Nc3ncnc4onc(-c5ccccc5)c34)cc2)c(Cl)c1 | 105%
O=C(O)c1cn(C2CC2)c2cc(N3CCN(C(=O)C[n+]4ccccc4)CC3)c(F)cc2c1=O | 103%

Compound | growth
O=C(CSc1nc2ccccc2c(=O)n1-c1ccccc1)Nc1ccc(C(=O)/C=C/c2ccc(Cl)cc2)cc1 | 102%
Cc1nc(Nc2cn[nH]c2C(=O)Nc2ccc(CN3CCN(C)CC3)cc2)c2ccsc2n1 | 92.8%
CN1C(=O)N(C)C2Nn3c(s/c(=C4\C(=O)N(CCc5ccccc5)c5ccccc54)c3=O)=NC21 (centres undefined) | 59.3%
O=C(/C=C/c1ccc(C(F)(F)F)cc1)c1ccc(Nc2nc(NCCO)nc(N3CCOCC3)n2)cc1 | 36.5%
COc1cc(/C=C/C(=O)c2ccc(Nc3nc(NCCO)nc(N4CCOCC4)n3)cc2)cc(OC)c1OC | 23.3%
COc1cc(/C=C2\CN(S(=O)(=O)c3ccccc3)C/C(=C\c3cc(CN4CCCC4)c(O)c(OC)c3)C2=O)cc(CN2CCCC2)c1O | 12.1%
O=c1c2cc(F)ccc2sc2c(Nc3ccncc3)nc3ccccc3c12 | 28.5%
O=c1c2cc(F)ccc2sc2c(NCCN3CCCC3)nc3ccccc3c12 | 35.6%
CNC(=O)c1cc(Oc2ccc(CC(=O)Nc3cc(C(C)(C)C)cn3C)cc2)ccn1 | 66.7%
COc1cc2nc(NC3CCCC3)nc(NC3CCN(C(C)C)CC3)c2cc1OC | 86.9%
O=C(NCc1ccco1)C1CN(c2ccc(Cl)cc2)N(c2ccc(Cl)cc2)C1=O (centres undefined) | 63.5%
COc1cccc2cc(N(C)c3nc(C)nc4ccsc34)ccc12 | 18.9%
CN1C(=O)N(C)C2(c3ccccc3)OC(=S)NC12c1ccccc1 (centres undefined) | 95.7%
Nc1nc(-c2cnccn2)nn1-c1nc2ccccc2s1 | 108%
COc1ccc(N)c(-c2cc3c(c4c2[nH]c2ccc(OC)cc24)CCCC3)c1 | 89.4%
COc1cccc(/C(C#N)=C/c2nc3c(N4CCOCC4)nc(Cl)nc3n2C)c1 | -98% (active)
O=c1c(-c2nc3ccccc3[nH]2)cc2ccccc2n1Cc1cn(Cc2ccc(N3CCOCC3)cc2)nn1 | 35.7%
Cn1c2c(c(=O)[nH]c1=O)NC1=C(C(=O)c3ccccc31)C1(C=C(O)c3ccccc31)N2 (centres undefined) | 89.7%
COC(=O)/C(CCC=C(C)C)=C1\[C@@H](OC(C)=O)C[C@@]2(C)[C@H]1C[C@@H](O)[C@H]1[C@@]3(C)CC[C@H](NCCCNCCCCNCCCN)[C@@H](C)[C@@H]3CC[C@@]12C | 42.4%
